Compounds with a hit are over-represented: about 6% of the library has one in this group of screens.
DRD3 antagonist: D3 dopamine receptor (human) antagonism | P35462 | D3R cells, DiscoveRx beta-arrestin luminescence, antagonist mode; stronger effect = lower value | max response, negative = inhibition, % | 360,000 tested, 2.5% active; in the data active = max response below about -50%; inconclusive = no clear call, values can overlap the other calls
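Cells expressing the human receptor were seeded at 1500 cells/well, incubated overnight at 37 degrees C in 5% CO2, then exposed to library compounds with dopamine controls for 90 minutes at 37 degrees C before luminescent detection.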
Chronic BCR inh: blocks chronic active B-cell receptor signaling | 340,000 tested, 0.05% active | Potency, µM (series often up to 46.1 µM), most hits filed as inhibitors | AID 493014 | ABC-DLBCL IkBa-CBG/CBR reporter, luminescence ratio, 4 h; active = well fitted inhibition curve with a large enough effect in the signal ratio, with a control signal flat, not every such curve was filed as active; inconclusive = small, poorly fitted or top-dose-only effect, or effect the other way, or a change in a side signal; the % refers to the signal ratio
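Cell line TMD8 (human ABC DLBCL), stably expressing tet-inducible CBG68-IkBa fusion and CBR; IMDM/0.5% FBS; cpd up to 46 uM; dox induction, 4 h, 37C/5% CO2; dual luminescence; green/red ratio; MG132 control.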
D1 agonist: activates the human D1 dopamine receptor | P21728 | 360,000 tested, 1% active | HEK293 T-REx D1 cells, calcium flux, agonist mode | activation, % at 2 µM; in the data active = activation above about 30%
Target sequence (P21728 whole entry, looked up): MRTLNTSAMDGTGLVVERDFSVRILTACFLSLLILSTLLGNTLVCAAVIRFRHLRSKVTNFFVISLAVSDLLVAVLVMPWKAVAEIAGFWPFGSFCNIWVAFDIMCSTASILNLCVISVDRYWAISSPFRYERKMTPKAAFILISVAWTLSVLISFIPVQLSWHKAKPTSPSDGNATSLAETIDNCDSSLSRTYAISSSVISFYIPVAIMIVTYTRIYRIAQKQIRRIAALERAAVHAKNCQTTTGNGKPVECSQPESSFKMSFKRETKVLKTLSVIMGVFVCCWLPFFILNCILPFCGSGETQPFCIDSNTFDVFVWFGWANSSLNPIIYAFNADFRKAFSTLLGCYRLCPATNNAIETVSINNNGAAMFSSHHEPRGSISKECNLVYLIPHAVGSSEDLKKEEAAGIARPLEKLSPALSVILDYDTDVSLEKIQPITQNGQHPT
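Agonism was scored from calcium flux recorded over 180 s (1 read/s) after pintool compound addition, following a 10-cycle baseline. Cells were inducible force-coupled HEK293 TREx D1, plated overnight at 30 C and loaded with no-wash calcium dye.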
DRD3 agonist: agonists of human D3 dopamine receptor; P35462; D3R DiscoveRx beta-arrestin cells, luminescence, 90 min; max activation, %; 410,000 tested, 0.58% active; in the data active = max activation above about 30%
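Agonist-mode cell screen: cells plated at 1500/well and incubated overnight at 37 °C, then exposed to library compounds for 90 min at 37 °C. Detection reagent was added for 30–60 min at room temperature, and luminescence was read.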
D1 antag: human D1 dopamine receptor antagonism | P21728 | AID 504652 | activity change, negative = inhibition, % at 10 µM | HEK293 TREx D1 cells, calcium flux, dopamine EC80; stronger effect = lower value | 360,000 tested, 3.2% active; in the data active = activity change below about -30%
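Tetracycline-induced HEK293 T-REx cells with force-coupled D1 receptor were loaded with a no-wash calcium dye. Compound was added after a 10 s baseline and read kinetically for 180 s; EC80 dopamine was then added and calcium flux followed another 180 s.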
D1 PAM: human D1 dopamine receptor positive modulation. P21728. HEK293 TREx D1 cells, calcium flux, dopamine EC20 potentiation. potentiation, % at 10 µM. 360,000 tested, 0.036% active; in the data active = potentiation above about 30%
Hits are given with their value; - = inactive; ? = inconclusive; . = no result given; ! = not active in a repeat.

SMILES	DRD3 antagonist	Chronic BCR inh	D1 agonist	DRD3 agonist	D1 antag	D1 PAM
COc1ccc(CCCc2nnc(SCC(=O)Nc3cccc(C)c3)o2)cc1	-	?	46!	-	-43!	-
CCN(CC)Cc1c(C(=O)N/N=C/c2c(Cl)cccc2Cl)nnn1-c1nonc1N	-	-	-	30	-	-
CCC(C(=O)NC(C)(C)C)n1c(C(c2ccccc2)c2ccccc2)nc2ccccc21 (configuration not stated)	-	.	.	-	.	.
CC1CCN(S(=O)(=O)c2ccc3c(c2)N(CC(=O)NCCCN2CCCC(C)C2)C(=O)CO3)CC1 (configuration not stated)	-89.0	-	-	-	-	-
CSc1nc2sc3c(c2c(=O)n1-c1ccc(C)cc1)CCCC3	.	.	-	-	-	-
Oc1c(Cl)cc(Cl)cc1/C=N/NC(=S)NC1CC2C=CC1C2 (configuration not stated)	-85	?	-	-	-	-
Cc1nnc(C(C)C)n1C1C[C@H]2CC[C@@H](C1)N2CC[C@H](NC(=O)C1CCC(F)(F)CC1)c1ccccc1 (some centres not stated)	.	.	.	-	.	.
COc1ccc(Cn2c(=O)c3cccnc3n(Cc3cccc(F)c3)c2=O)cc1	.	.	-	-	-	-
Cc1ccc(S(=O)(=O)N2CCCC2C(=O)OCc2nc3ccccc3s2)cc1 (configuration not stated)	-	?	44.8	-	-	-
CC1CCCC(C)N1CC(O)COc1c(F)cc(Br)cc1F (configuration not stated)	-	?	-	-	-52	-
O=C(NC(Cc1ccccc1)c1nc2ccccc2[nH]1)c1ccc(Cl)c([N+](=O)[O-])c1 (configuration not stated)	-63	?	-	-	-	-
O=C(NCCCN1CCOCC1)c1c(O)c2cc(Br)cc(Br)c2[nH]c1=O	-	-	-	-	-36	-
CCOC(=O)/C=c1\s/c(=C\c2ccccc2C)c(=O)n1CC(=O)NCc1ccc2c(c1)OCO2	-	?	-	-	-57.0	-
Cc1cccc(C(=O)NCc2nnc(SCC(=O)Nc3ccccc3F)n2-c2ccccc2)c1	.	.	-	-	-	-
CCOC(=O)C1(CCc2ccccc2)CCN(Cc2ccccn2)CC1	-	-	-	-	-	-
Cc1ccc(C(=O)Nc2nc(-c3ccccc3)c(-c3ccccc3)o2)cc1	-85	?	-	-	-	-
Cc1ccc2nc3c(cc(C#N)c(=O)n3-c3nnc(SCc4ccccc4Cl)s3)c(=O)n2c1	.	.	-	-	-	-
Cc1ccc(-c2nc3ccc(Br)cn3c2CC(C)(C)C)cc1	-	.	.	-	.	.
CC1(C)CC(=O)C(N=Nc2ccc(F)cc2)=C(O)C1	-	-	-	-	-42	-
CN(Cc1ccccc1)C(=O)c1ccc(NC(=O)Cc2cccc(NC(=O)C3CCN(C(=O)C4CCCCC4)CC3)c2)cc1	-	-	-	-	-	-
CC(C)c1ccc(NC(=O)Nc2cc3sccc3n2C)cc1	-	-	-	-	-36.8	-
COCCCn1c(=O)/c(=C\c2ccc(OC(F)F)c(OC)c2)s/c1=C(/C#N)C(N)=O	-	-	-	-	-44	-
CSc1ccc(/C=C/c2nc3ccccc3n2S(=O)(=O)c2cccc(Cl)c2)cc1	.	.	-	-	-	-
O=C1c2ccccc2C(=O)N1CC(O)COc1cccc2ccccc12 (configuration not stated)	-	.	.	-	.	.
COc1ccc(-n2ccnc(NCc3cccs3)c2=O)cc1	.	.	-	-	-34	-
SMILES	DRD3 antagonist	Chronic BCR inh	D1 agonist	DRD3 agonist	D1 antag	D1 PAM
CN(CC(=O)Nc1cccc(Cl)c1)S(=O)(=O)c1ccc2[nH]c3c(c2c1)CCCC3	.	.	-	-	-35	-
CCOC(=O)c1c(C)n(C)c2ccc(OCC(O)CNCCc3ccccc3)cc12 (configuration not stated)	-	-	-	-	-	-
COc1cc(/C=C/C(=O)OCC(=O)Nc2ccc([N+](=O)[O-])cc2)ccc1O	-	-	31	-	-	-
Cc1ccc(C(=O)Nc2nnc(S(=O)(=O)N(C)Cc3ccc(F)cc3)s2)cc1	.	.	-	-	-	-
Cc1cc(C)c(/C=C/c2onc(C)c2S(=O)(=O)N2CCC(C(=O)Nc3ccc(Cl)c(C(F)(F)F)c3)CC2)c(C)c1	.	.	-	-	-	-
N#CC(C#N)=C1C=CC=CN1/C(=C\c1ccco1)C(=O)c1ccc(-c2ccccc2)cc1	-92	?	-	-	-	-
CC(C)(C)c1ccc2c(c1)C(=O)c1ccccc1C2=O	-	?	-	-	-	-
O=C(CCn1c(=O)c2cccn2c2cccnc21)N1CCN(c2ccc(F)cc2)CC1	.	.	-	-	-	-
Cc1ccc([C@@H]2C[C@H]3CN(Cc4cccc(Cl)c4)C(=O)[C@]34CCCN24)o1	-	?	-	-	-	-
CCc1ccccc1NC(=O)NC(CC)Cn1nnc2ccccc2c1=O (configuration not stated)	.	.	-	-	-	-
O=C(NCCCN=C1NS(=O)(=O)c2ccccc21)c1ccccc1Cl	-	-	-	-	-	-
Cc1cccc(C(=O)OCC(=O)NC(=O)NC2CCCCC2)c1	-117	.	.	-	.	.
O=[N+]([O-])c1ccc2nc(Cl)nc(-c3ccccc3)c2c1	-56.0	-	-	-	-33.6	-
O=C1CC(c2cccc(Cl)c2)CC(O)=C1C=NCCCO (configuration not stated)	-90	-	-	-	-	-
COc1cccc(C(=O)Nc2ccccc2-c2ccccc2)c1	-	-	-	-	-	-
O=C(CN1C(=O)COc2ccc(S(=O)(=O)N3CCCCC3)cc21)NCCc1ccc(Cl)cc1	.	.	-	-	-	-
CN(C(=O)c1ccncc1)c1nnc(-c2ccccn2)s1	-	?	-	-	-	-
O=S(=O)(Cc1ccccc1)C(CCCc1ccccc1)S(=O)(=O)Cc1ccccc1	-	.	.	-	.	.
O=C(CCN1CCN(c2ccc(Cl)cc2)CC1)Nc1ccccc1F	-	-	-	-	-	-
Cn1cnc(S(=O)(=O)N2CCC(C(=O)NCc3ccccc3Cl)CC2)c1	.	.	-	-	-	-
CCOc1ccc(OCC)c(NC(=O)c2ccc(-c3ccccc3)s2)c1	.	.	-	-	-85	-
COCCN1C[C@@H](CO)O[C@@H](n2cnc3c(NC4CCC4)ncnc32)C1	-	.	.	-	.	.
CCOCCCNC(=O)c1cc(Sc2ccc(C)cc2)nc2ccccc12	-	-	-	-	-	-
O=C(Cn1c(=O)n(-c2ccc(F)c(Cl)c2)c(=O)c2sc3ccccc3c21)NC1CCCCC1	.	.	-	-	-	-
O=c1ccn([C@@H]2O[C@H](CNS(=O)(=O)c3csc(-c4ccno4)c3)[C@@H](O)[C@H]2O)c(=O)[nH]1	-	.	.	44.3	.	.
CC(=O)OCc1c(-c2ccccc2)c2cc([N+](=O)[O-])ccc2n1C	-	-	-	-	-47.0	-
COc1ccc(-c2nc(C(=O)NCC3CCCO3)cc3c2[nH]c2ccccc23)cc1 (configuration not stated)	-	?	-	34	-	-
CN(CCOc1ccccc1)CCOc1ccccc1	-87	-	-	-	-	-

Compound activity (PubChem BioAssay)
